Assay results from PubChem BioAssay (NCATS).
“And” between values parts separate entries of the source, which are not always exact repeats. Identical values can stand only once. Inconclusive results are not listed. Where a call stands in place of a potency, no number is given. A structure can be active in one record and inactive in another. The source made the active and inactive calls. The call rests on the fitted dose curve; in most records, active means well fitted curve in the direction sought with a large enough effect; inconclusive means small, poorly fitted or top-dose-only effect, or another doubt; inactive means no such curve, though single readings can be large; an effect the other way counts as inactive or inconclusive.

Columns and labels:
[1] = target: Metallo-beta-lactamase type 2 (Klebsiella pneumoniae) (UniProt C7C422); assay: qHTS to identify inhibitors of the New Delhi Metallo-beta-lactamase (NDM): assay validation screen against the NCATS LOPAC Collection (AID 1794843);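 further: nitrocefin turnover by NDM-1 measured as 485 nm absorbance at plateau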
How it was run: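 NDM-1 at 2 nM final in 50 mM HEPES pH 7.0 with 1 uM ZnSO4 and 0.01% Tween20 was preincubated with library compounds in DMSO. Nitrocefin (50 uM stock) was then added, and absorbance at 485 nm was read at the kinetic plateau.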

[2] = target: Glutathione peroxidase 1 (Homo sapiens) (UniProt P07203); assay: Primary qHTS Assay for Inhibitors of Recombinant Selenoprotein Glutathione Peroxidase 1 (GPX1) (AID 1845191); further: nearly all actives have a fitted effect of over 65% in size; further: potency means the concentration at half of the fitted maximal effect
How it was run: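 10 nM GPX1 + cpd, 30 min RT; start w/ 1 mM GSH, 0.5 mM cumene hydroperoxide, 0.5 mM NADPH, 100 nM GR, 0.01% BSA; buffer 50 mM Tris-HCl pH 7.5, 2 mM EDTA, 150 mM NaCl; Fl 340/450, 0 & 15 min.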

[3] = target: Phospholipid hydroperoxide glutathione peroxidase GPX4 (Homo sapiens) (UniProt P36969); assay: Primary qHTS Assay for Inhibitors of Recombinant Selenoprotein Glutathione Peroxidase 4 (GPX4) (AID 1845192); further: nearly all actives have a fitted effect of over 65% in size
How it was run: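 NADPH consumption, followed by fluorescence at 340/450 nm between 0 and 15 min, reports GPX4 activity via coupled glutathione reductase (100 nM). Enzyme 200 nM was pre-exposed to compound 30 min; 0.5 mM cumene hydroperoxide and 1 mM GSH served as substrates.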

[4] = Quantitative High-Throughput drug screen in 47 multiple myeloma cell lines against the NCATS MIPE library collection: FR4_PLB cell viability assay (AID 1918924; further: nearly all actives have a fitted effect of over 35% in size; further: potency means the concentration at half of the fitted maximal effect)
How it was run: (§1)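 Primary qHTS used for cherry-picking: cells at 500/well, library compounds for 48 h (37C, 5% CO2), luminescent ATP assay.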

[5] = Quantitative High-Throughput drug screen in 47 multiple myeloma cell lines against the NCATS MIPE library collection: Delta47_JCRB cell viability assay (AID 1918925; further: nearly all actives have a fitted effect of over 45% in size; further: potency means the concentration at half of the fitted maximal effect)
How it was run: (§2)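 We plated 500 myeloma cells per well, pinned in MIPE 4.0 compounds, and incubated for 48 hours at 37C. ATP was then quantified with CellTiter-Glo, with DMSO and media-only wells defining 100% and 0%.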

[6] = Quantitative High-Throughput drug screen in 47 multiple myeloma cell lines against the NCATS MIPE library collection: EJM_DSMZ cell viability assay (AID 1918926; further: nearly all actives have a fitted effect of over 30% in size; further: potency means the concentration at half of the fitted maximal effect)
How it was run: as §2

[7] = Quantitative High-Throughput drug screen in 47 multiple myeloma cell lines against the NCATS MIPE library collection: AMO1_DSMZ cell viability assay (AID 1918927; further: nearly all actives have a fitted effect of over 30% in size; further: potency means the concentration at half of the fitted maximal effect)
How it was run: as §2

[8] = Quantitative High-Throughput drug screen in 47 multiple myeloma cell lines against the NCATS MIPE library collection: ARP1_JJKsccF8 cell viability assay (AID 1918928; further: nearly all actives have a fitted effect of over 40% in size; further: potency means the concentration at half of the fitted maximal effect)
How it was run: (§3)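 Myeloma cells, 500 per well, were exposed to MIPE 4.0 drugs by pin transfer for 48 h at 37 °C, 5% CO2. Viability was read as ATP luminescence with CellTiter-Glo, normalised to DMSO-only (100%) and medium-only (0%) wells.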

[9] = Quantitative High-Throughput drug screen in 47 multiple myeloma cell lines against the NCATS MIPE library collection: ARD_JJKsccE7 cell viability assay (AID 1918929; further: potency means the concentration at half of the fitted maximal effect)
How it was run: as §2

[10] = Quantitative High-Throughput drug screen in 47 multiple myeloma cell lines against the NCATS MIPE library collection: Karpas620_DSMZ cell viability assay (AID 1918959); further: nearly all actives have a fitted effect of over 30% in size; further: potency means the concentration at half of the fitted maximal effect
How it was run: as §1

[11] = Quantitative High-Throughput drug screen in 47 multiple myeloma cell lines against the NCATS MIPE library collection: KMM1_JCRB cell viability assay (AID 1918960); further: nearly all actives have a fitted effect of over 30% in size; further: potency means the concentration at half of the fitted maximal effect
How it was run: as §3

[12] = Quantitative High-Throughput drug screen in 47 multiple myeloma cell lines against the NCATS MIPE library collection: Karpas417_ECACC cell viability assay (AID 1918961); conditions: Karpas417 myeloma viability, CellTiter-Glo ATP luminescence, 48 h; viability (% of DMSO): at 45.8 µM (top of the series); further: potency means the concentration at half of the fitted maximal effect
How it was run: as §2

[13] = target: Luciferin 4-monooxygenase (Photinus pyralis) (UniProt P08659); assay: Primary firefly luciferase (FLuc) qHTS assay for identification of artifact compounds. (AID 1845220); conditions: outcome: dose series up to 54.1 µM; further: nearly all actives have a fitted effect of over 60% in size
How it was run: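 Cell-free, 1536-well qHTS. Buffer pH 7.6 with 0.01% Tween-20 and 0.05% BSA; 10 uM D-luciferin, 10 uM ATP; 10 nM P. pyralis luciferase; luminescence after 5 min.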

[14] = tested on: Nanoluciferase (engineered Oplophorus gracilirostris luciferase); assay: Primary Nanoluciferase (NLuc) qHTS assay for identification of artifact compounds. (AID 1845222)
How it was run: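 Compounds are pinned into diluted (1:55) conditioned medium of NLuc-expressing S16 cells and held 15 min at room temperature protected from light. Nano-Glo substrate follows, and luminescence is read 5 min later.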

[15] = Primary redox qHTS assay for identification of artifact compounds. (AID 1845223)
How it was run: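 Amplex Red (25 uM) and HRP (250 mU/mL) in HBSS, with compounds for 15 min, then 250 uM DTT for 30 min, room temperature, dark. Fluorescence 525/598 nm read; normalized to DMSO and 10 uM DA3003; Hill fit.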

[16] = Primary fluorescence-based thiol-reactive (MSTI) qHTS assay for identification of artifact compounds. (AID 1845221);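 further: thiol-reactive compounds lower the probe fluorescence signal; nearly all actives have a fitted effect of over 65% in size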
How it was run: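 MSTI probe at 4 uM final in 2% DMSO/PBS pH 7.4; compounds, 1 h at room temperature in dark. Fluorescence Ex/Em 525/598 nm, normalised to Acetyl-MSTI and MSTI, fitted to 4-parameter Hill.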

Sequence of Glutathione peroxidase 1 (Homo sapiens) (P07203 whole entry, looked up): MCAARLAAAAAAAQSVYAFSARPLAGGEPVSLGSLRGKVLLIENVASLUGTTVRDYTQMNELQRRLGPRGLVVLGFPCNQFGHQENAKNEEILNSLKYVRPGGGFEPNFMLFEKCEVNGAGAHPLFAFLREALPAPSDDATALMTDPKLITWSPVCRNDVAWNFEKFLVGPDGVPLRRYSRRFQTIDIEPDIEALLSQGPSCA
Sequence of Metallo-beta-lactamase type 2 (Klebsiella pneumoniae) (C7C422 whole entry, looked up): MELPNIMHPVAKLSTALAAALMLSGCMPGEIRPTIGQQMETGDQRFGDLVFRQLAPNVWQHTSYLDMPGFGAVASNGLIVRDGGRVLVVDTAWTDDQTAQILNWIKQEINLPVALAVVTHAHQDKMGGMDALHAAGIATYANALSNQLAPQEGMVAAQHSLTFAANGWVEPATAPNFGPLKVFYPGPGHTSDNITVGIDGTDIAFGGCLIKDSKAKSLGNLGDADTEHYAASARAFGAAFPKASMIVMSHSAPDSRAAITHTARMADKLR
Sequence of Phospholipid hydroperoxide glutathione peroxidase GPX4 (Homo sapiens) (P36969 whole entry, looked up): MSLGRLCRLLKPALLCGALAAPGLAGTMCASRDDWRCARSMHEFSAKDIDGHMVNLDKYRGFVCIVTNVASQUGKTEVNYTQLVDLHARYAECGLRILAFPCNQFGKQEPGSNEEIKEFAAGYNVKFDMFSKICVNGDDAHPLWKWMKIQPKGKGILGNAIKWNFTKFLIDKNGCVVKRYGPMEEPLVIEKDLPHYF

| SMILES | outcome [1] | Potency [2] | Potency [3] | Potency [4] | Potency [5] | Potency [6] | Potency [7] | Potency [8] | Potency [9] | Potency [10] | Potency [11] | Potency [12] | outcome [13] | outcome [14] | Potency [15] | Potency [16] |
| --- | --- | --- | --- | --- | --- | --- | --- | --- | --- | --- | --- | --- | --- | --- | --- | --- |
| Cc1ccc(S(=O)(=O)N[C@@H](Cc2ccccc2)C(=O)CCl)cc1 | inactive | inactive | inactive | 20.9 µM (active) | 5.26 µM (active) | 16.6 µM (active) | 13.2 µM (active) | 20.9 µM (active) | 16.6 µM (active) | 11.8 µM (active) | 13.2 µM (active) | 11.8 µM (active) |  |  |  |  |
| NC(=O)c1ccc2[nH]ccc2c1 | inactive | inactive | inactive |  | inactive |  |  | inactive |  | inactive |  | inactive |  |  |  |  |
| CCCCc1oc2ccc(NS(C)(=O)=O)cc2c1C(=O)c1ccc(OCCCN(CCCC)CCCC)cc1 |  | inactive | inactive |  | 11.8 µM (active) |  | 9.35 µM (active) | 16.6 µM (active) | 16.6 µM (active) | 20.9 µM (active) | 20.9 µM (active) |  | inactive | inactive | inactive |  |
| Cc1noc(NS(=O)(=O)c2ccc(N)cc2)c1C |  | inactive | inactive | inactive | inactive | inactive | inactive | inactive | inactive | inactive | inactive | inactive |  |  |  |  |
| O=C(O)C1CCCN(CCC=C(c2ccccc2)c2ccccc2)C1 (stereo not given) | inactive | inactive | inactive | inactive | inactive | inactive | inactive | inactive | inactive | inactive | inactive |  |  |  |  |  |
| CC[C@H](C)C(=O)O[C@H]1C[C@@H](C)C=C2C=C[C@H](C)[C@H](CC[C@@H]3C[C@@H](O)CC(=O)O3)[C@H]21 |  | inactive | inactive |  |  | inactive | inactive | 23.5 µM (active) | inactive | inactive | inactive |  | inactive | inactive | inactive | inactive |
| CNC(=O)c1cc(Oc2ccc(NC(=O)Nc3ccc(Cl)c(C(F)(F)F)c3)cc2)ccn1 |  | inactive | inactive |  | 16.6 µM (active) |  | 5.26 µM (active) | 23.5 µM (active) | 2.64 µM (active) | 3.32 µM (active) | 2.96 µM (active) |  | inactive | inactive | inactive | inactive |
| CN1CCN(c2c(F)cc3c(=O)c(C(=O)O)cn4c3c2OCN4C)CC1 |  | inactive | inactive | inactive | inactive | inactive | inactive | inactive | inactive | inactive | inactive |  |  |  |  |  |
| CC1(C)[C@H](C(=O)O)N2C(=O)C[C@H]2S1(=O)=O |  | inactive | inactive | inactive | inactive | inactive |  | inactive |  | inactive | inactive |  | inactive | inactive | inactive | inactive |
| COc1cc2nc(N3CCCN(C)CC3)nc(NC3CCN(Cc4ccccc4)CC3)c2cc1OC | inactive | inactive |  | 5.26 µM (active) | 2.09 µM (active) | 9.35 µM (active) | 7.43 µM (active) | 8.33 µM (active) | 8.33 µM (active) | 3.72 µM (active) | 7.43 µM (active) | 2.35 µM (active) |  |  |  |  |
| Clc1ccccc1CN1CCc2sccc2C1 |  | inactive | inactive |  |  |  |  |  |  |  |  |  |  |  |  |  |
| CC(=O)Oc1ccccc1C(=O)Nc1ncc([N+](=O)[O-])s1 |  | inactive | inactive | 19.1 µM (active) | 30.3 µM (active) | 13.6 µM (active) | 13.6 µM (active) | 34 µM (active) | 21.5 µM (active) | 12.1 µM (active) | 8.55 µM (active) | 13.6 µM (active) |  |  |  |  |
| NC1(c2ccc(-c3nc4ccn5c(=O)[nH]nc5c4cc3-c3ccccc3)cc2)CCC1 |  | inactive | inactive | inactive | 0.332 µM (active) | 11.8 µM (active) | 3.72 µM (active) | 14.8 µM (active) | 0.296 µM (active) | inactive | 1.87 µM (active) |  | inactive | inactive | inactive | inactive |
| CCCCS(=N)(=O)CCC(N)C(=O)O (stereo not given) | inactive | inactive |  | inactive | inactive |  | inactive | inactive |  |  | inactive |  |  |  |  |  |
| CC(C(=O)O)c1ccc2c(c1)CC(=O)c1ccccc1S2 (stereo not given) |  | inactive and 16.1 µM (active) | inactive | inactive | inactive | inactive |  | inactive |  |  | inactive | 0.0209 µM (active) | inactive | inactive | inactive | inactive |
| Cc1nnc(C(=O)NC(C)(C)c2nc(C(=O)NCc3ccc(F)cc3)c(O)c(=O)n2C)o1 |  | inactive | inactive |  | inactive | inactive | 0.0042 µM (active) | inactive |  | inactive | inactive |  | inactive | inactive | inactive |  |
| OCc1ccc(-c2nn(Cc3ccccc3)c3ccccc23)o1 | inactive | inactive | inactive |  | 20.9 µM (active) | inactive |  | inactive |  |  | inactive |  |  |  |  |  |
| COc1cc2ncnc(Nc3cccc(Cl)c3)c2cc1OC | inactive | inactive | inactive | 26.4 µM (active) |  | 0.0418 µM (active) | 23.5 µM (active) | 26.4 µM (active) | 23.5 µM (active) |  | 20.9 µM (active) |  | inactive | inactive |  | inactive |
